# Assay outcomes (PubChem BioAssay)
# Peg3 prom inh: reduces Peg3 promoter-driven luciferase expression in HeLa. actives 1.7% (n = 360,000). inhibition, % at 20 µM. HeLa PEG-Prom luciferase reporter, luminescence, overnight;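 active = inhibition of at least 50% at 20 µM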
# Shn3 3UTR inh: reduces Shn3 3'UTR luciferase signal in osteoblasts; AID 588674; Clone20 osteoblast Shn3 3'UTR firefly luciferase, 24 h; actives 0.52% (n = 360,000); inhibition, % at 12.5 µM;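 active = mean inhibition of at least 75% with every replicate also reaching 75%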;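 also: 0% = median of neutral control wells and 100% = pilot-screen positive control compound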
# EBV LMP1 NFkB: Epstein-Barr LMP1 NF-kappaB reporter inhibition | LMP1-induced NF-kappaB luciferase reporter cells, luminescence | inhibition, % at 12.5 µM | actives 0.69% (n = 350,000); in the data active = inhibition above about 41%;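 also: 0% = neutral control wells and 100% = reference inhibitor control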
# KKLEB cytotox: counter-screen for CF NF-kB inhibitors: cytotoxicity | KKLEB CF airway cells viability, ATPlite luminescence, overnight; hits give low values; cells stimulated with P. aeruginosa culture filtrate | activity change (cytotoxicity), % at 5 µM | actives 0.36% (n = 360,000) | AID 602141;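 active = corrected activity change at or below -50% at 5 µM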
# CF NFkB inh: cystic fibrosis NF-kB activation inhibition. inhibition, % at 5 µM. KKLEB NF-kB-GFP reporter, PAF-induced, GFP fluorescence overnight. actives 0.86% (n = 360,000);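 active = at least 50% inhibition at 5 µM, scaled per plate between neutral and stimulator controls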;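 also: PAF is a Pseudomonas aeruginosa culture filtrate used as stimulus; plate controls were PAF-stimulated DMSO wells for no effect and unstimulated DMSO wells for full effect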
# HIF-2a block: blocks HIF-2a reporter activity. 786-0 RCC cells HIF-2a reporter, luciferase luminescence, overnight. inhibition, % at 18.8 µM. actives 0.72% (n = 360,000). AID 624352;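 active = inhibition of the luminescence signal of 40% or more relative to plate controls, in a single-dose primary screen at 18.75 µM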
# * marks the source's active call; other numbers are inactive results; . = no result given. A selection: hits, their analogues and other compounds. The true share with any hit is near 2.9%.
SMILES,Peg3 prom inh,Shn3 3UTR inh,EBV LMP1 NFkB,KKLEB cytotox,CF NFkB inh,HIF-2a block
COc1ccc2oc(C(=O)NCCc3ccccc3)c(C)c2c1,-19,16,54*,-38,8,8
C=CCN1C(=O)C(C)NC1=S (centres undefined),-1,-17,-1,0,5,15
C=CCN=c1scc(-c2ccco2)n1/N=C/c1ccc(O)c(O)c1O,-103,91*,-46,-7,23,-109
Cc1ccc(C(=O)NNC(=O)CSc2nnc3c(n2)[nH]c2ccc(F)cc23)cc1,55*,3,3,-6,-16,5
Nc1cccc(C(=O)OCC(=O)Nc2cccc3c2C(=O)c2ccccc2C3=O)c1,26,-5,16,15,-93,-21
Cn1cnc([N+](=O)[O-])c1Sc1nc(N)nc2c1ncn2C1CC(O)C(CO)O1 (centres undefined),50*,-18,1,9,2,23
COc1ccc2[nH]cc(C(=O)CN3CC(C)CC(C)C3)c2c1 (centres undefined),-10,-13,0,-3,4,5
Cc1ccsc1/C=N\NC(=O)c1ccc2c(c1)OCO2,-219,-37,5,0,6,-138
Cc1ccc(OCCn2cnc3ccccc3c2=O)c([N+](=O)[O-])c1,-255,-104,-22,0,4,-203
C=CC(C)(C)c1c2occc2c(O)c2ccc(=O)oc12,13,-5,4,-19,5,-13
CCOC(=O)N1CCC(N2CCCC(CO)(Cc3ccccc3C)C2)CC1 (centres undefined),-5,23,-2,-1,16,8
CSCCC(NC(=O)CCC(=O)OCC(=O)[C@@]1(O)CCC2[C@@H]3CCC4=CC(=O)C=C[C@]4(C)C3[C@@H](O)C[C@@]21C)C(=O)O (some centres undefined),-15,-5,6,38,72*,2
CCCNC(=O)NC(=O)CSc1nnc(-c2c[nH]c3ccccc23)o1,-4,-13,-1,-27,15,7
NCCc1nnc(SCC(=O)c2ccc(Cl)cc2)o1,-8,-6,-6,4,8,2
CCOCCCNC(=O)CN1C(=O)/C(=C/c2ccccc2)Sc2ccccc21,3,-14,6,8,-8,-18
Cc1ccc2nc(NNC(=O)c3ccc(S(=O)(=O)N4CCc5ccccc5C4)cc3)sc2c1,44,94*,59*,-14,16,18
O=c1c2ccc(Cl)cc2nc(-c2cccc(C(F)(F)F)c2)n1O,52*,20,17,-5,7,26
C[C@H](CO)NC(=O)[C@@H]1C[C@H]1[C@@H](NP(=O)(c1ccccc1)c1ccccc1)c1ccccc1,-8,-29,-1,0,-10,-2
CC1(C)Cc2c(sc(NC(=O)c3ccc(C(=O)c4ccccc4)cc3)c2C(N)=O)C(C)(C)N1,83*,36,-7,-33,45,25
CC1=NN(c2ccc(Cl)cc2)C(=O)C1C(c1ccccc1O)c1c(C)[nH]n(-c2ccc(Cl)cc2)c1=O (centres undefined),11,10,6,-50*,65*,12
COc1ccccc1-c1sc2ccccc2c1-c1ccc(OCCN2CCCCC2)cc1,91*,55,-23,-5,21,7
N=c1c2c(n(Cc3cccc(Cl)c3)c3c1CCC3)CCCC2,54*,74,12,-14,21,-5
NC(=O)C1CCN(C(=O)/C=C/c2ccco2)CC1,-9,18,1,-16,7,10
CC(=O)c1cccc(NC(=O)c2cccc3c(-c4cccc(C(N)=O)c4)coc23)c1,98*,-2,.,-8,-70,-173
